# In PubChem BioAssay (NCATS):
# Records with an inconclusive call do not appear. Where a call stands in place of a potency, no number is given. Active and inactive are the calls of the source. The call rests on the fitted dose curve; in most records, active means well fitted inhibition curve with a large enough effect; inconclusive means small, poorly fitted or top-dose-only effect, or effect the other way; inactive means flat fitted curve, though single readings scatter.
# Assay: qHTS for Inhibitors of Plasmodium falciparum (CP250) proliferation (AID 504320)
# Conditions: P. falciparum CP250 in erythrocytes, SYBR Green DNA, 72 h; series mostly up to 6.7 µM
# Description: Plasmodium falciparum is a virulent malarial parasite that kills 1-2 million people worldwide each year. Malaria not only inflicts tremendous suffering and morbidity on the human population, but has dramatically influenced the course of civilization with profound sociological and economic implications (Shah, S. 2010). Transmitted by mosquitoes, the sporozoite form of the parasite enters the blood stream to infect hepatocytes, where they become merozoites that infect red blood cells (erythrocytes). Within erythrocytes, merozoites begin a […] cycle of growth and division, after which the parasite is released to infect new red blood cells. Gametocytes, which form within erythrocytes as well, circulate in the bloodstream and are ingested by the mosquito, thereby completing the life cycle (see CDC website). To profile malarial lines for differential chemical responses and to identify inhibitors of malarial growth, an assay that measures P. falciparum growth and replication within erythrocytes was employed. This assay uses a DNA binding fluorescent dye (SYBR Green) to detect parasite DNA following cell lysis. Because mature erythrocytes lack DNA, only Plasmodium-derived DNA is detected. The P. falciparum line cp250, derived from a malarial isolate from Cambodia, (Mu, J., et al. 2010) was added to the panel of lines, Dd2, HB3, 7G8 and GB4 in this study. Laboratory of Assay Development and Screening Technology [ADST] and NIH Chemical Genomics Center [NCGC] Boston University, Chemistry Department, Center for Chemical Methodology and Library Development [CMLD-BU] NIH National Institute of Allergy and Infectious Diseases [NIAID]
# ADST Assay Protocol Summary: The 1536-well SYBR Green viability assay was based on the method of Bennett et al (2004) and described previously in 1536-well format (Yuan J., et al. 2009). For screening 3 ul culture medium was dispensed into 1536 well black clear bottom plates (Aurora Biotechnologies) using a Multidrop Combi (Thermo Fisher Scientific Inc.), 23 nL compounds in DMSO were added by a pin transfer (Cleveland, P.H. and Koutz, P.J, 2005) using a pin tool-based delivery system (Kalypsys), and 5 ul of erythrocytes infected with P. falciparum one of five lines (cp250, Dd2, HB3, 7G8 or GB4, 0.3% parasitemia, 2.5% hematocrit final concentration) were added. The plates were incubated at 37C in a humidified incubator in 5% CO2 for 72 h, and 2 ul lysis buffer (20 mM Tris HCl, 10 mM EDTA, 0.16% saponin, 1.6% triton X, 10X SYBR Green I (supplied as 10,000X final concentration by Invitrogen) was added to each well. The plates were mixed for 25 sec with gentle shaking and incubated overnight at room temperature in the dark. The following morning, fluorescence intensity at 485(14) nm excitation and 535(25) nm emission wavelengths was measured on an EnVision (Perkin Elmer) plate reader. Plate reads were normalized relative to the control inhibitor (0.29 uM artemisinin) and vehicle (DMSO) wells present on each plate and then corrected by an algorithm using vehicle-only control plates at the beginning and end of the compound plate stack. References Shah, S. (2010). The Fever: how malaria has ruled humankind for 500,000 years. New York, Sarah Crichton Books. CDC web site, http://www.cdc.gov/malaria/about/biology/index.html Mu, J., Myers, R.A., Jiang, H., Liu, S., Ricklefs, S., Waisberg, M., Chotivanich, K., Wilairatana, P., Krudsood, S., White, N.J., et Plasmodium falciparum genome-wide scans for positive selection, recombination hot spots and resistance to antimalarial drugs Nature Genetics 2010, 42, pp 268-271 Bennett TN, Paguio, M., Gligorijevic, B., Seudieu, C., Kosar, A. D., Davidson, E., and Roepe, P. D. Novel, rapid, and inexpensive cell-based quantification of antimalarial drug efficacy Antimicrobial Agents Chemother. 2004, 48(5): pp 1807-10 Yuan J, Johnson RL, Huang RL, Wichterman J, Jiang HY, Hayton K, Fidock DA, Wellems TE, Inglese J, Austin CP, Su XZ. […]
# Potency means the concentration at half of the fitted maximal effect.
row,Structure (SMILES),Potency
1,C=CC[C@@H]1C=C[C@@H](ON=C2[C@H]3CCn4c(=O)n(-c5ccccc5)c(=O)n4[C@@H]3[C@H](O)[C@@H]3O[C@H]23)[C@@H](CO)O1,inactive
2,CC(=O)OC[C@H]1O[C@H](C#Cc2ccccc2)C=C[C@H]1O,inactive
3,COC(=O)N1C(c2ccccc2)=Cc2ccccc2C1CC(C)=O (stereo not given),inactive
4,C=C(C)CCCN1C=C(C(=O)OCC)C(c2ccccc2)NC1=O (stereo not given),inactive
5,CCN1C(=NCc2ccccc2)N[C@@H](c2ccccc2)[C@H](C(=O)OC)[C@H]1C,inactive
6,C[C@H]1CC[C@H]2C(=O)N(Cc3ccc(Cl)cc3)C[C@H](O)CN2[C@H]1c1ccc(Br)cc1,inactive
7,CC(C)=CCn1cnc2c1C(NOCc1ccccc1)=NCN2,inactive
8,CCN1C(=NCc2ccco2)N[C@@H](c2ccccc2)[C@H](C(=O)OC)[C@H]1C,inactive
9,CC1(C)CC(=O)C2=C(C1)O[C@@]1(CCCCN3C(=O)c4ccccc4C3=O)Cc3c(ccc4ccccc34)[C@H]2O1,inactive
10,COC[C@H]1O[C@@H](c2c(OC)cc(OC)cc2OC)[C@H](OC)[C@@H](OC)[C@H]1OC,inactive
11,Cc1ccc2[nH]c3nc(CCCn4ccnc4-c4ccccc4)nnc3c2c1,inactive
12,CCCCC1=CC2=C(c3ccco3)C(=O)C(C)(OC(=O)c3ccc(OC)cc3)C(=O)C2=CN1C(CO)CO (stereo not given),inactive
13,CC1(C)O[C@@H](C(O)(c2ccccc2)c2ccccc2)[C@H](C(O)(c2ccccc2)c2ccccc2)O1,inactive
14,COC(=O)C1=C(C(=O)OC)[C@@H]2Nc3ccccc3[C@@]23C[C@@H](C(=O)OC)N(C(=O)NC(C)(C)C)C3=N1,inactive
15,CCCCc1nc2c(c3c1C[C@H](C)OC3)CN(C(=O)C1CCCCC1)CC2,inactive
16,COC(=O)N[C@H](CC(C)=O)c1ccc(F)cc1,inactive
17,CCCC=CC1C(=O)[C@@H]2O[C@H]2C2(OCC(CC)(CC)CO2)C1CO (stereo not given in full),inactive
18,COC(=O)NC(C=Cc1ccccc1)C(C(C)=O)C(=O)OC (stereo not given),inactive
19,COCCN1C(=O)CC[C@@]23C1=NC(C(=O)OC)=C(C(=O)OC)[C@@H]2N(Cc1ccccc1)c1ccccc13,inactive
20,COc1ccc2c(c1)O[C@@H](c1cccc(C(F)(F)F)c1)[C@H](O)C2=O,inactive

row,Structure (SMILES),Potency
1,COc1cc2c(cc1OC)[C@@H]1O[C@](CCCCN3C(=O)c4ccccc4C3=O)(C2)OC2=C1C(=O)c1ccccc1C2=O,inactive
2,COC(=O)C1=C(C)N(Cc2ccco2)C(=O)NC1c1ccc(Br)cc1 (stereo not given),inactive
3,CC(C)=CCCC(C)=CCON=C1C[C@@H](O)[C@@H](O)[C@@H]2[C@H]3C(=O)N(Cc4ccc5c(c4)OCO5)C(=O)[C@@H]3CC[C@H]12,inactive
4,O=C1OCCC=C1C(O)CCc1ccccc1 (stereo not given),inactive
5,C=C(Nc1ccc(OC)cc1)C(=O)OC,inactive
6,COC(=O)C1=C(C)N(Cc2ccccc2)C(=NCCCCO)NC1c1cccc(F)c1 (stereo not given),inactive
7,COC(=O)N1C2CC(=O)O[C@H]3c4cc5c(cc4[C@]1(C)[C@@]3(Br)c1ccccc12)OCO5,1.51 µM (active)
8,COC(=O)CCCC1=CC2=C(c3ccccc3)C(=O)C(C)(OC(=O)C3CCCC3)C(=O)C2=CN1CCCCO (stereo not given),inactive
9,CCOC(=O)CCN1C(=O)[C@@H]2[C@H]3[C@H](O)[C@H](O)CC(=NNC(=O)OCc4ccccc4)[C@@H]3CC[C@H]2C1=O,inactive
10,C#CCCCON=C1C[C@@H](O)[C@H](O)[C@H]2[C@@H]3C(=O)N(Cc4ccccc4)C(=O)[C@@H]3CC[C@H]12,inactive
11,CCOC(=O)CN1C(=O)N[C@@H](c2cccc(C(F)(F)F)c2)[C@H](C(C)=O)[C@H]1C,inactive
12,CC(C)=CCN1C(=O)[C@]2(O[C@H](C)CC3=CCCC32)c2c(Br)cccc21 (stereo not given in full),inactive
13,O=C1[C@@H]2[C@H]3[C@H](O)[C@H](O)CC(=NOC[C@@H](O)COCc4ccco4)[C@@H]3CC[C@H]2C(=O)N1C[C@@H]1CCCO1,inactive
14,COC(=O)C[C@H]1c2ccccc2[C@@H]2C(=C[C@@H](C)[C@H]3C(=O)N(c4ccccc4)C(=O)[C@H]32)N1C(=O)OC,inactive
15,COc1ccc([C@]23Cc4cc(C#N)ccc4[C@H](O2)c2c(cc(C)n(-c4ccccc4)c2=O)O3)cc1,inactive
16,CC(C)=CCCC(C)=CCON=C1C[C@@H](O)[C@@H](O)[C@@H]2[C@H]3C(=O)N(c4cccc(Oc5ccccc5)c4)C(=O)[C@@H]3CC[C@H]12,inactive
17,COc1cc2c(cc1OC)C1OC(c3ccsc3)(C2)Oc2cc(C)oc(=O)c21 (stereo not given),inactive
18,COCn1c2ccccc2c2nnc(C(=O)O)nc21,inactive
19,COc1cccc([C@@H]2Oc3ccc(OC)cc3C(=O)[C@@H]2O)c1,inactive
20,C=C(C)C(O)C=Cc1ccccc1OC (stereo not given),inactive
